Sampled rows, rich in hits. Any-hit rate of the full collection: about 18%.
IL1B secr inh: blocks inflammasome-driven IL-1 beta release; activity change, % at 57.5 µM; AID 743279; THP-1 LPS/ATP IL-1B secretion, AlphaLISA, 16 h; stronger effect = lower value; 4.7% of 360,000 active; in the data active = activity change below about -50%; inconclusive = mostly about -30% to -49%
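THP-1 cells pretreated 1 hr with compounds (up to 57.5 uM final), then stimulated with LPS (250 ng/mL final) plus ATP (1.25 mM final); secreted IL-1B measured by AlphaLISA after 16 hr, decreased signal indicating inhibition.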
Gal4-VP16 FLuc: inhibits Gal4-VP16 luciferase reporter, ROR gamma counter-screen. Drosophila S2 Gal4-VP16 UAS-luciferase, luminescence, 20 h. Potency, µM (titrated, usually from 53.6 µM), for the others: top-dose activity, negative = inhibition, usual class: inhibitors. 3.5% of 310,000 active;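 note: Gal4-VP16 expression switched on by copper sulfate through the metallothionein promoter; potency is the fitted concentration of half-maximal effect; nearly all actives have a fitted effect of over 50% in size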
RORgamma inh: inhibitors of mouse ROR gamma transcriptional activity. P51450. Drosophila S2 Gal4-RORgamma UAS-luciferase reporter, 20 h. Potency, µM (titrated, usually from 53.6 µM), for inactives: top-dose activity change, negative = inhibition, usual class: inhibitors. 5.4% of 310,000 active; note: potency is the fitted concentration of half-maximal effect; nearly all actives have a fitted effect of over 60% in size
Target sequence (P51450 whole entry, looked up, the tested form may be a part): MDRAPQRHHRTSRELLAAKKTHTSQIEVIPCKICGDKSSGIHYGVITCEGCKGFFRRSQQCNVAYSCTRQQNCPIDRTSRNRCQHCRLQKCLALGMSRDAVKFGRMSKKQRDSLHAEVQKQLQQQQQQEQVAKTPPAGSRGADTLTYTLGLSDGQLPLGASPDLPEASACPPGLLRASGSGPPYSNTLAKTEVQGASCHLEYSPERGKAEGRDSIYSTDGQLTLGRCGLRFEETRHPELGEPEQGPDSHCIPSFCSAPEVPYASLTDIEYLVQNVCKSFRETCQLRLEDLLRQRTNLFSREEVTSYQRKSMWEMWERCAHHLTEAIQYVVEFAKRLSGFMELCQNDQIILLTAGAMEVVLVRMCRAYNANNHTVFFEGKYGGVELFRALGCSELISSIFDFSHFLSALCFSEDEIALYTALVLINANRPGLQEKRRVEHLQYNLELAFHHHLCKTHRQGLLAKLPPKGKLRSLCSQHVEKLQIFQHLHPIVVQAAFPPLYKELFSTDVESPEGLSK
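Luminescence from a UAS-regulated Photinus luciferase reporter in stably transfected Drosophila Schneider cells is measured; decreased signal marks ROR gamma inhibition. Fusion expression is induced by 700 uM copper sulfate for 20 hr.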
LDHA block: blocks human lactate dehydrogenase A; AID 1347041; 0.15% of 480,000 active; activity change, % (values are at about 110 or 230 µM); purified LDHA, NADH/diaphorase-resazurin fluorescence; stronger effect = lower value; P00338; in the data active = activity change below about -30%; inconclusive = mostly about -25% to -30%;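 note: plate controls were DMSO wells for no effect and wells without enzyme for full effect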
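Human LDH5 (2 nM) was incubated with 0.06 mM NADH and 0.2 mM pyruvate for 5 min at room temperature in Tris pH 7.4. Remaining NADH was coupled through diaphorase/resazurin, and resorufin fluorescence was read at 0 and 20 min.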
TDP1 cell noCPT: qHTS for Inhibitors of human tyrosyl-DNA phosphodiesterase 1 (TDP1): qHTS in cells in absence of CPT; DT40 Tdp1-/- hTDP1 cells, no CPT, ATP luminescence, 48 h; Potency, µM (series often up to 46.2 µM), for inactives: at the highest dose activity change, negative = growth inhibition, hits mostly inhibitors; 15% of 420,000 active; AID 686978, 2013; note: potency is the fitted concentration of half-maximal effect; nearly all actives have a fitted effect of over 55% in size
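Compound effects on proliferation are scored in DT40 Tdp1-/-;hTDP1 cells in the absence of CPT. ATP levels (CellTiter-Glo luminescence) are recorded after a ≥48 hr, 37 °C incubation.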
TDP1 cell CPT: DT40-hTDP1 cell growth loss with CPT | chicken DT40 Tdp1-/-;hTDP1 cells + 20 nM CPT, ATP luminescence, 48 h | Potency, µM (doses to about 46.2 µM), without a hit: top-dose activity change, negative = growth inhibition, hits mostly inhibitors | 12% of 420,000 active; note: potency is the fitted concentration of half-maximal effect; nearly all actives have a fitted effect of over 55% in size
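Cell growth measured by CellTiter-Glo luminescence after a minimum 48 h, 37 C compound exposure with 20 nM CPT in Tdp1-knockout DT40 cells stably expressing hTDP1, seeded 400/well; qHTS titration format.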
* hit, by the source's call; ? = inconclusive; nt = not tested or not shown; ! = a repeat was not active; [ ] = another dose, or the depositor's remark. Unless noted, calls come from the whole dose curve; as a rule, active = well fitted curve in the direction sought with a large enough effect; inconclusive = small, poorly fitted or top-dose-only effect, or another doubt; inactive = no such curve, though single readings can be large; an effect the other way counts as inactive or inconclusive. Unless noted, % is set by controls: 0 for no effect and ±100 for the full control effect.

SMILES | IL1B secr inh | Gal4-VP16 FLuc | RORgamma inh | LDHA block | TDP1 cell noCPT | TDP1 cell CPT
COCCNC(=S)N/N=C(\C)c1ccc(O)cc1 | 8 | ? | 22µM* | -4 | ? | ?
Cc1cccc(C)c1NC(=O)CN(C)C(=O)c1cccc(S(=O)(=O)N2CCN(C)CC2)c1 | -8 | nt | nt | -1 | ? | ?
CCCCNC(=O)C[C@@H]1C[C@@]2(C(=O)OCC)CCCC=C2N(CCC2=CCCCC2)C1=O | -2 | nt | nt | 1 | 8.2µM* | 8.2µM*
COc1ccc(C2C(C#N)=C(N)Nc3onc(C(C)(C)C)c32)c(OC)c1 (stereo unspecified) | -30 | -4% | 37% | -8 | 18µM* | ?
Cc1ccccc1-c1nc(CNS(=O)(=O)c2ccc(Cl)cc2)c(C)o1 | nt | nt | nt | 9 | nt | nt
COc1ccc(C(=O)N(C)Cc2cc(Br)ccc2OC)cc1F | nt | nt | nt | -4 | nt | nt
Nc1nc2sc3c(c2c(=O)s1)CCCC3 | 14 | 20% | 23% | -3 | 0% | -27%
OC(CN1CCOCC1)Cn1c2ccccc2c2ccccc21 (stereo unspecified) | -7 | -14% | -37% | 0 | ? | 5%
Cc1ccc(SCCC(=O)Nc2ccccc2Br)cc1 | 13 | ? | 3% | 3 | -9% | 7%
O=C(O)c1ccc(F)c(Br)c1 | nt | nt | nt | -6 | nt | nt
CCOc1ccccc1CNC(=O)c1cc(-c2ccc(C)c(C)c2)nc2ccccc12 | nt | nt | nt | -2 | ? | 21µM*
COc1ccc(-c2cc3nc(C)c(CCC(=O)NC4CCCCC4)c(C)n3n2)c(OC)c1 | nt | nt | nt | 3 | ? | ?
COc1ccc(-c2nn(-c3ccccc3)cc2C(=O)NCC(C)(C)N2CCOCC2)cc1OC | nt | nt | nt | 1 | nt | nt
CCc1cccc(C)c1NC(=O)CCc1c(C)nc2c3ccccc3nn2c1C | nt | nt | nt | 2 | nt | nt
COc1ccc(/C=C/c2n[nH]c(=O)c(C#N)c2C)cc1 | -97* | -14% | -18% | -1 | ? | 4%
Cc1ccccc1OCC(O)Cn1c(=N)n(CCN2CCOCC2)c2ccccc21 (stereo unspecified) | -54*! | -12% | -24% | -4 | ? | ?
COc1ccc(-c2ocnc2C(=O)NCc2cc(OC)c(OC)c(OC)c2)cc1 | nt | nt | nt | 8 | nt | nt
CCS(=O)(=O)N1CCc2ccc(NC(=O)Nc3ccc(C)c(C)c3)cc21 | nt | nt | nt | 2 | nt | nt
CN(Cc1cccc(F)c1)C(=O)NC1CCCC(C(F)(F)F)C1 (stereo unspecified) | nt | nt | nt | 6 | nt | nt
N#CCCN1CCN(c2ccc(NS(=O)(=O)c3ccccc3Cl)cc2C(=O)O)CC1 | nt | nt | nt | -14 | nt | nt
Cc1cccc(-c2nc3ccccc3c(=O)n2CCCN2CCOCC2)c1 | nt | nt | nt | 1 | nt | nt
C#CCN(Cc1ccco1)C(=O)c1ccc(OC2CCN(Cc3ccccn3)CC2)cc1 | -13 | nt | nt | 0 | ? | 18µM*
CCOC(=O)c1cccc(NC(=O)CC2C(=O)N(c3ccc(C)cc3)C(=O)N2Cc2cccc(OC)c2)c1 (stereo unspecified) | nt | nt | nt | 0 | ? | 18µM*
O=C(CCNC(=O)OCC1c2ccccc2-c2ccccc21)NOCc1ccccc1 | 30 | nt | nt | 1 | 4.1µM* | 3.3µM*
CCOC(=O)[C@]12CCCC=C1N(CCc1ccc(OC)c(OC)c1)C(=O)[C@H](CC(=O)NCC13CC4CC(CC(C4)C1)C3)C2 | -20 | nt | nt | 3 | 16µM* | 15µM*
SMILES | IL1B secr inh | Gal4-VP16 FLuc | RORgamma inh | LDHA block | TDP1 cell noCPT | TDP1 cell CPT
Cc1ccc2cc(C#N)c(N3CCN(C(=O)c4cccs4)CC3)nc2c1 | 5 | 19% | -1%[1.91 µM] | -9 | 21µM* | ?
COc1ccccc1C(=O)N(CCC1CCCN1C)c1nc2ccccc2s1 (stereo unspecified) | -78* | ? | 7.1µM* | -3 | ? | -24%
O=[N+]([O-])c1ccc(C(O)CN2CCN(Cc3ccccc3)CC2)cc1 (stereo unspecified) | 14 | -2% | -2% | -4 | 7% | 7%
COc1ccc(Nc2nnc(-c3ccc(C)c(S(=O)(=O)N4CCOCC4)c3)c3ccccc23)cc1 | nt | nt | nt | 0 | 7.3µM* | 15µM*
COc1ccc(C(=O)/C(=C/c2ccco2)c2nc3ccccc3o2)cc1 | nt | nt | nt | 4 | nt | nt
COc1cc(C(=O)Nc2ccccc2C(=O)NCc2cccnc2)cc(OC)c1OC | -58* | 11% | -1% | 0 | ? | 1%
CCCc1nc(SCC(=O)NNC(=O)c2ccc(OC)cc2)c2ccccc2n1 | 9 | -15% | -19% | -8 | -10% | -16%
CC(CCc1ccccc1)NC(=O)c1cc2c(Cl)nc3ccccc3c2s1 (stereo unspecified) | nt | nt | nt | 0 | nt | nt
Cc1cccc(C(=O)Nc2sc(-c3ccccc3)cc2C(=O)O)c1 | 0 | 2% | ? | 0 | ? | ?
COc1ccc(OC)c(NC(=O)CC2C(=O)NCCN2C(=O)Nc2cccc(Cl)c2)c1 (stereo unspecified) | -66* | 13% | 2% | 1 | -14% | ?
COc1ccc(-n2cc(-c3ccccc3)[nH]c2=S)c(OC)c1 | ? | 7.9µM* | 2.5µM* | -10 | 5.8µM* | 7.3µM*
CC(C)(C)NC(=O)NC(=O)CN1C(=O)NC(c2ccccc2)(c2ccccc2)C1=O | ? | -1% | -20% | 0 | 26µM* | ?
Cc1ccc(-c2csc(NC(=O)C3=COCCO3)n2)cc1 | -1 | ? | 10% | -3 | ? | ?
COn1c(-c2ccccc2)nc2c1CCc1c-2no[n+]1[O-] | -63* | -2% | -18% | 0 | ? | ?
COc1ccc([C@H]2/C=C\CN(C(=O)[C@H](Cc3ccccc3)NC(=O)OCC3c4ccccc4-c4ccccc43)CC(=O)N2Cc2ccc(F)cc2)cc1 | -26 | nt | nt | -4 | ? | 21µM*
CC(=O)c1c(C)[nH]c(C(=O)OC(C)c2nc(-c3ccccc3)no2)c1C (stereo unspecified) | nt | nt | nt | -4 | nt | nt
O=C(Nc1c(NC2CCCCC2)c2ccccc2oc1=O)c1ccc(C(F)(F)F)cc1 | nt | nt | nt | -2 | nt | nt
CCCCCc1ccc(OCCOCCn2c[n+](C)c3ccccc32)c(CCCCC)c1 | -94* | 16µM* | ? | 0 | 2.1µM* | 2.3µM*
C/C(=N\NC(=O)c1cccs1)c1ccc(Cl)cc1 | nt | nt | nt | 5 | nt | nt
O=C(NC(=S)Nc1nc2c(ccc3ccccc32)s1)c1cccs1 | 0 | 3.2µM* | 2.5µM* | 2 | 15µM* | ?
CC1CCN(C(=O)C2CCN(c3ncnc4c3nc3n4CCCCC3)CC2)CC1 | 8 | -2% | 30% | 0 | 23µM* | ?
Cc1cc(OCc2cc(C(=O)N(C)C(C)c3ccccn3)no2)cc(C)c1Cl (stereo unspecified) | -12 | ? | ? | 1 | ? | 18µM*
O=C(CN1CCN(CC(=O)Nc2ccccc2F)CC1)Nc1ccc(Cl)c(C(F)(F)F)c1 | nt | nt | nt | 0 | 6.5µM* | 7.3µM*
CCC(C)C(NC(=O)C(C)NC(=O)CNC(=O)OCc1ccccc1)C(N)=O (stereo unspecified) | nt | nt | nt | 2 | nt | nt
Cc1ccc2[nH]c(CN3CCC(CO)(CC4CCCCO4)CC3)c(C)c2c1 (stereo unspecified) | -113* | -11% | 0% | -5 | ? | ?

Screening results as filed in PubChem.
